Test results as given in PubChem BioAssay.
Activity calls are given as the source filed them.

How the values were obtained:
[1] = optical density shifts of acrAB sulA E. coli – strain DRC41, OD650, 48 h, E. coli filamentation inducer project, primary screen (AID 1152); details: higher = more signal, called active from +8 up or from −8 down;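 note: E. coli MC1000 strain DRC41 lacking acrAB efflux pump and sulA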
[2] = probe aLefty1 binding on compound microarray – biochemical, small-molecule microarray, 635/667 nm fluorescence, primary screen (AID 1153); details: higher = more signal;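 note: score merges spot fluorescence with signal-to-noise ratio from the scanned slide images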
[3] = plasmodial surface anion channel blockers, osmotic lysis – cell-based, P. falciparum Indochina, OD700, 1 h, primary screen (AID 1154); details: P. falciparum Indochina infected RBC osmotic lysis, higher = more signal, called active from +8 up or from −8 down
[4] = plasmodial surface anion channel blockers, osmotic lysis – cell-based, P. falciparum Indochina, OD700, 2 h, primary screen (AID 1155);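 note: lysis reports solute entry through the parasite surface anion channel PSAC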; details: P. falciparum Indochina infected erythrocytes, higher = more signal, called active from +8 up or from −8 down
[5] = changes in parasitized red cell lysis, either direction – P. falciparum Indochina, OD700, 3 h, PSAC antagonist project, primary screen (AID 1156); details: P. falciparum-infected erythrocytes, osmotic lysis, higher = more signal, called active from +8 up or from −8 down
[6] = plasmodial surface anion channel blockers, osmotic lysis – cell-based, P. falciparum Indochina, OD700, 18 h, primary screen (AID 1157); details: P. falciparum Indochina infected erythrocytes, osmotic lysis OD700, 18 h; higher = more signal, called active from +8 up or from −8 down
[7] = S6 kinase pathway phospho-S6 level changes – cell-based, A549, cytoblot, luminescence, serum-stimulated, primary screen (AID 1158); details: 5 h, higher = more signal;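 note: serum-stimulated A549 lung adenocarcinoma cells; signal is phosphorylated S6 detected by cytoblot immunostaining with HRP secondary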
[8] = target: NADPH oxidase 2 (Homo sapiens) (UniProt P04839); experiment: compounds shifting NOX2 Amplex Red fluorescence – cell-based, HEK293-NOX2, PMA-stimulated, NOX inhibitor project, primary screen (AID 1159); details: 45 min, higher = more signal, called active from +8 up or from −8 down; note: test concentration not given here
Chain of NADPH oxidase 2 (Homo sapiens) (P04839 whole entry, looked up): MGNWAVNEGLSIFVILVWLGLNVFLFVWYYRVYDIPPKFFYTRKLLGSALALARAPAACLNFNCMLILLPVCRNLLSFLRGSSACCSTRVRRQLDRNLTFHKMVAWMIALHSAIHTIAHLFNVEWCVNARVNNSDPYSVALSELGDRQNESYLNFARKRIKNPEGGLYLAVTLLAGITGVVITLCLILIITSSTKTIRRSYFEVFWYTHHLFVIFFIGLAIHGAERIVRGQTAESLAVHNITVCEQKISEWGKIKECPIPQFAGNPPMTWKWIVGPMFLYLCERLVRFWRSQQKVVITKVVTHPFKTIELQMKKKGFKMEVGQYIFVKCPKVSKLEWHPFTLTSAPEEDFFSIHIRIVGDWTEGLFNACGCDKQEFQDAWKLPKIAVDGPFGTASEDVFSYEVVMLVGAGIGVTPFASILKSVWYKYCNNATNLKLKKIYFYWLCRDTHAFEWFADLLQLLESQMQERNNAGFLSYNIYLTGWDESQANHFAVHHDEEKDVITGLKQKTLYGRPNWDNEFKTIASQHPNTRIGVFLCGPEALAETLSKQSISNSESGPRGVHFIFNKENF

[9] = target: NADPH oxidase 4 (Homo sapiens) (UniProt Q9NPH5); experiment: compounds shifting NOX4 Amplex Red fluorescence – cell-based, HEK293-NOX4, tetracycline-induced, NOX inhibitor project, primary screen (AID 1160); details: HEK293-NOX4, Amplex Red H2O2 fluorescence, 45 min; higher = more signal, called active from +8 up or from −8 down
Chain of NADPH oxidase 4 (Homo sapiens) (Q9NPH5 whole entry, looked up): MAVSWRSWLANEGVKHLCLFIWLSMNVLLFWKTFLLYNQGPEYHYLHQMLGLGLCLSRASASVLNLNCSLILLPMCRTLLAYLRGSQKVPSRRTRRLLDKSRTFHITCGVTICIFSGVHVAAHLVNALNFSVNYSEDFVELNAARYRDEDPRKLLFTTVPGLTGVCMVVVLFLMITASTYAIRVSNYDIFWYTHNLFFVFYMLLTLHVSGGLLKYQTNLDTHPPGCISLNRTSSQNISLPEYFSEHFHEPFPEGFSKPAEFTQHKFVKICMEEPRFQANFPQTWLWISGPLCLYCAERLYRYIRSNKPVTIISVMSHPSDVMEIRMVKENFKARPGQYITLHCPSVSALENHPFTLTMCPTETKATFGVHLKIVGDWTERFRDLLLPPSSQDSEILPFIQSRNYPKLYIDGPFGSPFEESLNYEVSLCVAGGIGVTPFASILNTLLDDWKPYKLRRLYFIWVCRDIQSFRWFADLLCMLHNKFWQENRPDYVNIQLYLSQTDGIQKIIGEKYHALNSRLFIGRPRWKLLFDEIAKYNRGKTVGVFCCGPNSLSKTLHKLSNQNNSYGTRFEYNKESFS

[10] = target: NADPH oxidase 5 (Homo sapiens) (UniProt Q96PH1); experiment: compounds shifting NOX5 Amplex Red fluorescence – cell-based, HEK293-NOX5, NOX inhibitor project, primary screen (AID 1161); details: HEK293-NOX5, ionomycin, 45 min, higher = more signal
Chain of NADPH oxidase 5 (Homo sapiens) (Q96PH1 whole entry, looked up): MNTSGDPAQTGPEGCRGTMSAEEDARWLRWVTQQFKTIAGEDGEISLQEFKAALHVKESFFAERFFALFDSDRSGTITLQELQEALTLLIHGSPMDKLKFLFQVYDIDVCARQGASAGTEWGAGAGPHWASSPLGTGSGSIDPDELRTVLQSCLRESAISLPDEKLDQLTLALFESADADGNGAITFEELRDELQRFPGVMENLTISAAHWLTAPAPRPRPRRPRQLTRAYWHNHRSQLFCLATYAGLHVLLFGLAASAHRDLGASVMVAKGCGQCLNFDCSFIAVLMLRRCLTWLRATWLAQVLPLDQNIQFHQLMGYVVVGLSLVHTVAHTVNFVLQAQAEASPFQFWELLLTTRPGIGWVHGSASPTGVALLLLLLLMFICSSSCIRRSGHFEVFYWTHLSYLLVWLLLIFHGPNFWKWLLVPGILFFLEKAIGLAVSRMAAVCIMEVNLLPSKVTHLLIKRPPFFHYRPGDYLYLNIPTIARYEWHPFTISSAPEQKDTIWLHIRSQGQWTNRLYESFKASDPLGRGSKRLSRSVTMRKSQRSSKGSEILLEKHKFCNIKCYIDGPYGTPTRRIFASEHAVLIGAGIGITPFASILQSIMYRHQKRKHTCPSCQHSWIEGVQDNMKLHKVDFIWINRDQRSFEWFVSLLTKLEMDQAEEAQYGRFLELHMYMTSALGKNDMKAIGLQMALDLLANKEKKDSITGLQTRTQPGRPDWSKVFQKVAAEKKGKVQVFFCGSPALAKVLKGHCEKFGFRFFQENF

Compound | z-score [1] | composite z-score [2] | z-score [3] | z-score [4] | z-score [5] | z-score [6] | z-score [7] | z-score [8] | z-score [9] | z-score [10]
CCOC(=O)[C@H]1C/C=C/C[C@H](C(=O)OCC)C(=O)O[C@H]2[C@@H](OC)O[C@H](CO)[C@@H](OC(=O)Nc3ccc(C#N)cc3)[C@@H]2OC1=O | 3.06 (inactive) | -0.364 | 12.3 (active) | 2.33 (inactive) | -0.906 (inactive) | 1.13 (inactive) | 2.47 | -0.311 (inactive) | 0.2 (inactive) | 1.4
CCOC(=O)C[C@H]1[C@H](OC(=O)Cc2ccc3c(c2)OCO3)[C@@H](NC(=O)c2ccc(-c3ccccc3)cc2)c2cc(OCCCO)ccc2N1C(=O)c1ccc2ccccc2n1 | 1.55 (inactive) | -0.0536 | 8.44 (active) | 0.67 (inactive) | -0.352 (inactive) | -0.258 (inactive) | 2.85 | -2.09 (inactive) | -1.28 (inactive) | -1.21
CS(=O)(=O)CCOC(=O)C1=CC(CCCO)=CC(c2ccc(CN3CCCC3)cc2)N(Cc2cc3c(cc2Br)OCO3)C=C1C(=O)OCCS(C)(=O)=O (stereo not given) | -0.357 (inactive) | 0.485 | 0.246 (inactive) | -0.211 (inactive) | 1.14 (inactive) | 0.111 (inactive) | -0.606 | 2.54 (inactive) | 0.524 (inactive) | 0.597
C=CC[C@]12N=C(c3ccc(OCCCO)cc3)O[C@H]1c1ccccc1N(Cc1ccccc1)C2=O | 0.323 (inactive) | 0.445 | 28.8 (active) | 27.9 (active) | 3.64 (inactive) | 6.21 (inactive) | -0.329 | -0.89 (inactive) | 0.393 (inactive) | -0.835
O=C(c1ccccc1)N1Cc2ccccc2[C@@H]2OC(c3ccc(OCCCO)cc3)=N[C@]2(Cc2ccccc2)C1=O | -0.672 (inactive) | 0.343 | 10.8 (active) | 1.35 (inactive) | 1.25 (inactive) | 1.23 (inactive) | -0.118 | -0.893 (inactive) | 0.418 (inactive) | -0.781
O=C1O[C@H](c2ccccc2)[C@H](c2ccccc2)N2[C@H]1[C@@H](C(=O)O)[C@]1(C(=O)Nc3ccc(C#CC4=CCCCC4)cc31)[C@H]2c1ccccc1OCCO | -0.611 (inactive) | 1.44 | -1.84 (inactive) | -1.36 (inactive) | -14.6 (active) | -1.92 (inactive) | 0.296 | 2.51 (inactive) | -1.94 (inactive) | -1.08
CCOC(=O)C=Cc1cc([N+](=O)[O-])ccc1O | -1.72 (inactive) | -0.104 | 26 (active) | 11.8 (active) | 2.13 (inactive) | -0.816 (inactive) | 2.41 | -4.11 (inactive) | -2.98 (inactive) | -3.76
COCCCNC(=O)C1N=C(c2ccc(OCCCO)cc2)N(c2ccccc2)O1 (stereo not given) | 0.768 (inactive) | -0.265 | 18.4 (active) | 2.14 (inactive) | 0.669 (inactive) | 0.325 (inactive) | 0.147 | -3.86 (inactive) | -0.749 (inactive) | -0.819
COc1ccc([Si](C)(C)[C@H]2[C@H](CC(=O)N3Cc4ccccc4C[C@H]3CO)O[C@@]3(C(=O)N(Cc4ccc(N5CCC5=O)cc4)c4ccccc43)[C@@H]2C)cc1 | 0.97 (inactive) | 0.874 | 6.86 (inactive) | 1.45 (inactive) | 1.46 (inactive) | 1.11 (inactive) | 0.414 | -0.241 (inactive) | 0.465 (inactive) | -1.64
COC(=O)C(CC#Cc1ccc2c(c1)[C@]1(C(=O)N2)[C@H](c2ccc(O)cc2)N2[C@H](c3ccccc3)[C@H](c3ccccc3)OC(=O)[C@H]2[C@@H]1C(=O)Nc1nc2ccccc2s1)C(=O)OC | 1.25 (inactive) | 0.506 | 1.11 (inactive) | -0.314 (inactive) | -0.0671 (inactive) | -1.84 (inactive) | 2.08 | 2.11 (inactive) | 0.604 (inactive) | 2.21
CN1C(=O)C2C=CC(C(O)c3ccc(-c4ccccc4)s3)N(N(c3ccccc3)c3ccccc3)C2C1=O (stereo not given) | -0.562 (inactive) | 0.2 | 3.38 (inactive) | 2.19 (inactive) | 0.977 (inactive) | 1.32 (inactive) | -1.12 | 1.1 (inactive) | 0.963 (inactive) | -1.15
Cc1ccc(S[C@]2(C(=O)NCC(C)C)CC(=O)N(Cc3cc(C(F)(F)F)cc(C(F)(F)F)c3)[C@@H]2c2ccc(CO)cc2I)cc1 | -0.336 (inactive) | 0.12 | 2.53 (inactive) | -0.449 (inactive) | 0.767 (inactive) | 0.278 (inactive) | -0.301 | 2.07 (inactive) | -1.39 (inactive) | -0.95
